Structures can show the parent of a compound that is named as a salt.

In one assay the test system is HCC1937. Description: relative cell viability, compound alone, vs DMSO (fraction of DMSO control); higher = less growth inhibition. Conditions: 72 h.
The next assay concerns MDA-MB-231. The description is as above. Conditions: 72 h.
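Note: viability read out with the CCK-8 kit in 96-well plates, screening a set of 303 compounds acting on lipid metabolism targets.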

On to `O=C(Nc1cnccc1Cl)N1CCN(Cc2ccc3c(c2)OC(F)(F)O3)CC1`, for which the relative cell viability in the assay with HCC1937 is 0.747; in the assay with MDA-MB-231 it was 0.771.
The corresponding values for `CCCc1cc(-c2nc(-c3ccc(C)cc3)cs2)ccn1` [Fatostatin] are 0.733 and 0.745.
The corresponding values for `O=C(NCCS(=O)(=O)c1ccc(C(F)(F)F)cn1)c1ccc(Cl)cc1` are 0.749 and 0.901.
`C=C(C)[C@@H]1CC[C@]2(C)CC[C@]3(C)[C@H](CC[C@@H]4[C@@]5(C)CCC(=O)C(C)(C)[C@@H]5CC[C@]43C)[C@@H]12`: the relative cell viability with HCC1937 came to 1.04; with MDA-MB-231, 1.08.
The corresponding values for `Cc1cc(SCc2sc(-c3ccc(C(F)(F)F)cc3)nc2C)ccc1OCC(=O)O` are 0.916 and 0.857.
For `COc1ccc2c(c1)CCC1C2CCC2(C)C(NCCCCCCN3C(=O)C=CC3=O)CCC12` (centres undefined), in that order: 0.699 and 0.806.
The corresponding values for `C[C@@H]1O[C@@H](O[C@H]2[C@H](Oc3cc(O)c4c(c3)O[C@H](c3ccc(O)cc3)CC4=O)O[C@H](CO)[C@@H](O)[C@@H]2O)[C@H](O)[C@H](O)[C@H]1O` [Naringin] are 1.24 and 0.892.
On to `Cc1cnc(C(=O)NCCc2ccc(S(=O)(=O)NC(=O)NC3CCCCC3)cc2)cn1` [Glipizide], for which the relative cell viability amounted to 0.679 in the assay with HCC1937 and 0.817 with MDA-MB-231.
For `CCCc1cc(-c2nc(-c3ccc(NS(C)(=O)=O)cc3)cs2)ccn1`, in that order: 0.669 and 0.926.
For `CCN(CC)Cc1ccc(C(=O)N(CCc2ccccc2OC)[C@@H]2CCNC2)cc1`, in that order: 1.45 and 0.979.
The corresponding values for `Cn1c2cc([S+](C)[O-])sc2c2cnn(Cc3cccc(N)c3)c(=O)c21` (centres undefined) are 0.688 and 0.96.
For `O=C1c2cccc(O)c2C(=O)c2c(O)cccc21` [Antrapurol], the relative cell viability in the assay on HCC1937 is 0.699; with MDA-MB-231, 0.808.
For the molecule `CC(=O)c1c(C)cc2cccc(O)c2c1O` [Nepodin], the relative cell viability in the assay on HCC1937 was found to be 0.75; in the assay with MDA-MB-231 it was 0.797.
Take `O=C(O)Cn1nnc(-c2cc(N3CCC(Oc4cc(F)ccc4Br)CC3)no2)n1`: the values for the relative cell viability in the assay with HCC1937 and in the assay on MDA-MB-231 were 0.842 and 0.882, respectively.
For `O=S(=O)(c1ccccc1)N(CC(F)(F)F)c1ccc(C(O)(C(F)(F)F)C(F)(F)F)cc1`, in that order: 0.957 and 1.23.
For `CSc1ccc(C(=O)/C=C/c2cc(C)c(OC(C)(C)C(=O)O)c(C)c2)cc1` [Elafibranor], in that order: 1.57 and 1.06.
The corresponding values for `c1ccc([C@H]2CN3CCSC3=N2)cc1` [Levamisole hydrochloride] are 0.815 and 0.887.
`Cc1nc2c([nH]1)c(=O)n(C)c(=O)n2Cc1ccco1` [Furafylline]: the relative cell viability with HCC1937 came to 0.721; in the assay with MDA-MB-231, 0.924.
For `COc1ccc(-c2cc(=O)c3c(O)c(OC)c(OC)c(OC)c3o2)cc1OC`, in that order: 0.699 and 0.82.
For `CC(O)(CC(=O)O)CC(=O)O` [Meglutol], in that order: 0.748 and 0.891.
For `CCN(CC)C(=O)N1CCN(C)CC1` [Diethylcarbamazine citrate], in that order: 0.699 and 0.856.
`Cc1c2c(=O)n(-c3ccccc3Cl)[nH]c2cc(=O)n1Cc1ccccn1`: the relative cell viability was found to be 0.973 in the assay on HCC1937 and 1.07 in the assay on MDA-MB-231.
The corresponding values for `N#Cc1ccc(Oc2cccc(NC(=O)Nc3ccc(Cl)c(C(F)(F)F)c3)c2)cc1` are 0.1 and 0.276.
The corresponding values for `CC(C)(CCCCCC(O)CCCCCC(C)(C)C(=O)O)C(=O)O` are 0.598 and 0.886.
The corresponding values for `CCOP(=O)(OCC)C(=Cc1cc(C(C)(C)C)c(O)c(C(C)(C)C)c1)P(=O)(OCC)OCC` are 0.631 and 0.779.
In the case of `C[C@]12C=CC(=O)N[C@@H]1CC[C@@H]1[C@@H]2CC[C@]2(C)[C@@H](C(=O)Nc3cc(C(F)(F)F)ccc3C(F)(F)F)CC[C@@H]12` [Dutasteride], the relative cell viability with HCC1937 was determined as 0.798; in the assay on MDA-MB-231, 0.777.
For the molecule `NC(=O)c1ncn([C@@H]2O[C@H](CO)[C@@H](O)[C@H]2O)c1N` [AICAR (Acadesine)], the relative cell viability worked out at 0.804 in the assay with HCC1937 and 0.892 with MDA-MB-231.
For `O=S(=O)(O)c1ccc2cc(N=Nc3cc(S(=O)(=O)O)c4cccnc4c3O)ccc2c1`, in that order: 0.987 and 0.851.
For `O=c1cc(-c2ccc(O)c(-c3c(O)cc(O)c4c(=O)cc(-c5ccc(O)cc5)oc34)c2)oc2cc(O)cc(O)c12` [Amentoflavone], in that order: 0.782 and 0.812.
The corresponding values for `O=C(Nc1ccc(C(O)(C(F)(F)F)C(F)(F)F)cc1)c1ccc(C(F)(F)F)cc1` are 0.54 and 0.631.
Regarding `O=C1C(SCCO)=C(SCCO)C(=O)c2ccccc21`, the relative cell viability is 0.777 with HCC1937 and 0.875 with MDA-MB-231.
Consider `CN(C)c1cccc(-c2c3c(=O)n(-c4ccccc4Cl)[nH]c3cc(=O)n2C)c1`, for which the results for the relative cell viability in the assay on HCC1937 and in the assay with MDA-MB-231 were 0.903 and 0.974, respectively.
The corresponding values for `Fc1ccc(-c2c3cccc(C(F)(F)F)c3nn2Cc2ccc(F)cc2Cl)cc1` are 1.11 and 0.816.
The corresponding values for `Cc1cc(C)c(S(=O)(=O)N(CCc2cccc(Br)c2)Cc2ccc(-c3cccc(S(C)(=O)=O)c3)cc2)c(C)c1` are 0.708 and 0.862.
The corresponding values for `Cc1nc2ccc(NCc3cccc(C(F)(F)F)c3)cc2n(CCNC(=O)CO)c1=O` are 0.667 and 0.835.
Turning to `O=C(O)Cc1cccc(OCCCN(Cc2cccc(C(F)(F)F)c2Cl)CC(c2ccccc2)c2ccccc2)c1`, the values for the relative cell viability in the assay on HCC1937 and with MDA-MB-231 were 0.78 and 1.11, respectively.
The corresponding values for `Cc1ccc(C)c(OCCCC(C)(C)C(=O)O)c1` [Gemfibrozil] are 0.736 and 0.783.

These data come from the supplement of paper PMC9492666.
